Screening data (PubChem BioAssay)
NS1 function inh – inhibitors of influenza NS1 protein function. Potency, µM (titrated, usually from 46.1 µM). 270,000 tested, 0.4% active; calls by dose curve; note: actives are rising curves; nearly all actives have a fitted effect of over 50% in size
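A cell-based growth assay was used: compounds that relieve NS1-induced slow growth of budding yeast raise OD600. Assay medium was yeast nitrogen base with ammonium sulphate and -URA supplement, pH 6.0, with 2% galactose.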
Pf growth 96h – P. falciparum growth inhibition at 96 hours; Potency, µM (series often up to 28.7 µM), usual class: inhibitors; P. falciparum luciferase reporter growth, 96 h; 320,000 tested, 6.9% active; AID 504834
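Readout is luminescence from an integrated firefly luciferase in P. falciparum. Red cells, 2% hematocrit and 0.05% parasitemia final, were cultured with compound through two parasite generations (96 hours) at 37 C, 5% CO2.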
AMA1 RON2 block – AMA1-RON2 (P. falciparum) interaction inhibition; AlphaScreen AMA1-biotinylated RON2 peptide binding; Potency, µM (highest dose often 58.2 µM), most hits filed as inhibitors; 360,000 tested, 0.2% active; note: nearly all actives have a fitted effect of over 45% in size
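AMA1 (3D7) with his tag at 25 nM final met compounds first, then biotinylated RON2 peptide at 25 nM; detection used donor plus acceptor beads, 10 µg/mL apiece, read by AlphaScreen after 30 min at room temperature.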
Sm TGR block – S. mansoni TGR enzyme inhibition. Q962Y6. 360,000 tested, 3% active. Potency, µM (titrated, usually from 114 µM), hits mostly inhibitors. AID 485364. purified TGR, DTNB reduction, TNB absorbance 405 nm; note: nearly all actives have a fitted effect of over 60% in size
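First, TGR (20 nM dispensed) and NADPH were mixed with compound. Second, a 15 min room-temperature incubation followed. Third, further NADPH and then DTNB were added to start the reaction. Finally, TNB absorbance was monitored kinetically.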
Pf growth 48h – inhibits P. falciparum growth in the first generation, 48 h. P. falciparum luciferase growth in erythrocytes, 48 h. Potency, µM (titrated, usually from 28.7 µM), most hits filed as inhibitors. 310,000 tested, 5.9% active
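Erythrocytes infected with P. falciparum carrying an integrated firefly luciferase reporter (2% hematocrit, 0.1% parasitemia final) were exposed to compounds in RPMI 1640 with 0.5% Albumax at 37 C, 5% CO2. Growth inhibition was scored as reduced luminescence.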
Large screens that a line does not name were inactive; ! = not confirmed by another sample. An excerpt weighted towards active compounds, which were near 11% of everything screened. Unless noted, calls come from the whole dose curve; as a rule, active = well fitted curve in the direction sought with a large enough effect; inconclusive = small, poorly fitted or top-dose-only effect, or another doubt; inactive = no such curve, though single readings can be large; an effect the other way counts as inactive or inconclusive.

Cc1ccc(N2CC(C(=O)NCCS(=O)(=O)N3CCN(c4ccccc4F)CC3)CC2=O)cc1 (stereo not given)	Pf growth 96h inconclusive
CN(C)c1ncnc2c1ncn2[C@H]1CN(Cc2ccc(Cl)cc2)C[C@@H](CO)O1	none (no result: NS1 function inh, Pf growth 96h, Sm TGR block, Pf growth 48h)
COc1ccc(NC(=O)CSc2nc3[nH]c(=O)cc(O)c3s2)c(OC)c1	Pf growth 48h 10µM (no result: NS1 function inh)
CCN(C(=O)CCNC(=O)Cn1cnc2ccccc2c1=O)c1ccccc1F	Pf growth 96h inconclusive
COc1ccc(CN(C(=O)c2ccccc2OC)C2CCS(=O)(=O)C2)cc1 (stereo not given)	Pf growth 48h inconclusive
COc1cccc(-n2c(/C=C/c3ccc(O)c(O)c3)nc3ccccc3c2=O)c1	Pf growth 96h 9.3µM, Pf growth 48h inconclusive
CCOc1cc2c(cc1OCC)-n1cccc1C(c1ccc(C)cc1C)NC2 (stereo not given)	AMA1 RON2 block inconclusive, Pf growth 48h inconclusive
CN(C)S(=O)(=O)c1ccc2c(c1)/C(=C/c1cc3c([nH]1)CCCC3)C(=O)N2	Pf growth 96h 1.31µM, Sm TGR block 50.1µM, Pf growth 48h 2.08µM
Cc1cccc(N2CCN(S(=O)(=O)c3c(C)[nH]c(C)c3C(=O)N3CCCC3)CC2)c1C	Pf growth 48h inconclusive
CCOC(=O)c1c(C)oc2nc(C)nc(NCCCN3CCN(c4cccc(C)c4)C(C)C3)c12 (stereo not given)	none (no result: NS1 function inh, Pf growth 96h, AMA1 RON2 block, Pf growth 48h)
O=[N+]([O-])c1ccc2ncccc2c1CCc1c([N+](=O)[O-])ccc2ncccc12	none (no result: Pf growth 96h, AMA1 RON2 block, Sm TGR block, Pf growth 48h)
NC(=S)c1cn(C2OC(CO)C(O)C2O)c2ncnc(N)c12 (stereo not given)	Pf growth 96h 4.15µM, Pf growth 48h 1.31µM
CNc1ccc(Cl)cc1C(N)=O	none
CCCc1cc2c(=O)c(-c3nc4ccccc4s3)c(COCC(=O)O)oc2cc1O	Sm TGR block 39.8µM (no result: NS1 function inh)
CC(=O)Nc1ccc(CNc2nc3cc(-c4cccc(C(F)(F)F)c4)sc3c(=O)n2C)cc1	none (no result: NS1 function inh, Pf growth 96h, Sm TGR block, Pf growth 48h)
Cc1cccc(N2CCN(S(=O)(=O)c3c(C)[nH]c(C)c3C(=O)N3CCCCC3)CC2)c1C	Pf growth 96h inconclusive, Pf growth 48h 9.3µM
COc1cccc(N2[C@@H](CC(=O)O)c3cc(C(F)(F)F)ccc3S2(=O)=O)c1	none (no result: NS1 function inh, Pf growth 96h, Sm TGR block, Pf growth 48h)
CN(C(=O)c1ccc(-c2nn(C)c(=O)c3ccccc23)cc1)C1CCCCC1	Pf growth 48h 11.7µM
COc1cccc(C(=O)C2CCCN(Cc3ccc(F)cc3)C2)c1 (stereo not given)	Pf growth 48h inconclusive
CC(C)N=C(NS(=O)(=O)c1cccs1)c1ccccc1	Pf growth 96h 13.1µM
COc1ccc(C(=O)C2CCCN(Cc3cnc(N4CCCC4)s3)C2)cc1OC (stereo not given)	Pf growth 96h inconclusive, Pf growth 48h inconclusive
C=CC1CN2CCC1CC2C(OC(=O)OCC)c1ccnc2ccc(OC)cc12 (stereo not given)	Pf growth 96h 0.757µM, Pf growth 48h 1.69µM (no result: NS1 function inh, AMA1 RON2 block, Sm TGR block)
Cc1occc1C(=O)Nc1cccc(Cl)c1Cl	none
CCOc1cc2c(cc1OCC)-n1cccc1C(c1ccccc1F)NC2 (stereo not given)	Pf growth 96h inconclusive, AMA1 RON2 block inconclusive, Pf growth 48h 8.3µM
Cc1cc(NC(=O)c2cccs2)ncc1NC(=O)c1cccc(F)c1	Pf growth 96h 5.22µM (no result: Sm TGR block)
COc1ccc2c(Sc3ccc(C)cc3)c(C(=O)NCCc3ccccc3)[nH]c2c1	none (no result: NS1 function inh, Pf growth 96h, AMA1 RON2 block, Pf growth 48h)
COc1ccnc(Oc2ccc(F)cc2)c1C(=O)N/C=N/OCc1c(Cl)cccc1Cl	Pf growth 96h inconclusive, Pf growth 48h 12µM
O=C(NC1=NCCS1)C1CCN(S(=O)(=O)c2ccc(Cl)cc2)CC1	Pf growth 96h inconclusive, Sm TGR block 50µM, Pf growth 48h inconclusive (no result: NS1 function inh)
Cc1cc(NC(=O)CSc2n[nH]c(-c3ccc(Cl)cc3Cl)n2)no1	none (no result: NS1 function inh)
Cc1ccc(C2(C)NC(=O)N(CC(=O)N3c4ccccc4NC(=O)CC3C)C2=O)cc1 (stereo not given)	Pf growth 96h inconclusive (no result: NS1 function inh)
CCc1ccccc1NC(=O)c1ccc(S(=O)(=O)NCC2CCCO2)cc1 (stereo not given)	none
Cc1ccnc(NS(=O)(=O)c2cc(-c3cc(C)no3)ccc2C(C)C)c1	Pf growth 96h 10µM
CCC(C(=O)NCCc1ccco1)n1nc(C)c2c(C)n(-c3ccccc3)nc2c1=O (stereo not given)	none
O=C(NCc1ccc(F)cc1)c1cc2c(s1)CS(=O)(=O)C2	Pf growth 96h 6.57µM
CCC(=O)c1ccc(OCC(=O)OCc2csc(CC(=O)Nc3ccccc3C)n2)cc1	none (no result: NS1 function inh, Pf growth 96h, Sm TGR block, Pf growth 48h)
N/C(Cc1ccc(Cl)cc1)=N\OC(=O)C1CCCCC1	Pf growth 48h 5.9µM
O=[N+]([O-])c1cc(CSC2=NCCN2)ccc1O	none
CCOC(=O)C1CCN(C(=O)CSc2n[nH]c(-c3ccccc3)n2)CC1	none (no result: NS1 function inh, Pf growth 96h, AMA1 RON2 block, Pf growth 48h)
